# Assay outcomes: PubChem, Buhrlage Lab, Dana-Farber Cancer Institute and Novartis Institutes for BioMedical Research (Cambridge, Mass)
# OTUD3 inh = blocks human OTUD3 ubiquitin-rhodamine cleavage; AID 1645858; inhibition, % at 25 µM; 47,000 tested, 0.7% active; purified OTUD3, Ub-rhodamine fluorescence, 2 h
# USP28 inh = blocks human USP28 ubiquitin-rhodamine cleavage | inhibition, % at 25 µM | purified USP28, Ub-rhodamine cleavage fluorescence, 30 min | AID 1645857 | Q96RU2 | 47,000 tested, 3% active
# USP30 block = blocks human USP30 ubiquitin-rhodamine cleavage; purified USP30, Ub-rhodamine cleavage fluorescence; Q70CQ3; 47,000 tested, 5.3% active; inhibition, % at 25 µM
# USP17 inh = inhibitors of human USP17 deubiquitinase | 47,000 tested, 6.5% active | inhibition, % at 50 µM | purified USP17, Ub-rhodamine cleavage fluorescence, 3 h | A8MUK1
# Target sequence (A8MUK1 whole entry, looked up): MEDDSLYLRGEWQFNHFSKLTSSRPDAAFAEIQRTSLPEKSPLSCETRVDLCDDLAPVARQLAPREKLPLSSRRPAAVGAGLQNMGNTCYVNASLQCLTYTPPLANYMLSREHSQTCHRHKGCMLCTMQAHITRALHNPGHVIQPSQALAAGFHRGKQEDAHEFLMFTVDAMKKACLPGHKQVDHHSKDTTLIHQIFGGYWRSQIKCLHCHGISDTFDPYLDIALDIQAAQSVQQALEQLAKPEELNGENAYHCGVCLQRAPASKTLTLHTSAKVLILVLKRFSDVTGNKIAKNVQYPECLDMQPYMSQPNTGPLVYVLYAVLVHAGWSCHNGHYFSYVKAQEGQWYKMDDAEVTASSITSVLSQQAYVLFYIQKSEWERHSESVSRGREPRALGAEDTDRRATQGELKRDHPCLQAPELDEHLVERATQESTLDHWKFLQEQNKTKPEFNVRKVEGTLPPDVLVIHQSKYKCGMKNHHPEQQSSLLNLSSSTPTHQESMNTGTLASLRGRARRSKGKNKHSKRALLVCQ
# Hits are given with their value; i = inactive; nt = no result given. This is a sample that favours compounds with a hit; in the whole collection about 11% have one here. No stated cut-off is given here; in the data, active means inhibition above about 30%; inactive means the rest.
SMILES,OTUD3 inh,USP28 inh,USP30 block,USP17 inh
Cc1cccc(NC(=O)CNC(=O)c2ccc(-c3noc(C4CCCC4)n3)cc2)c1C,i,i,34.6,31.6
Cn1c(SCc2c(F)cccc2Cl)nnc1-c1ccc2c(c1)OCCCO2,i,i,33,i
Cc1ccc(NC(=O)Cn2cccc2-c2nnc(C3CC3)o2)c(C)c1,i,i,34.1,i
COc1cccc(CNC(=O)c2ccc(Cn3cncn3)cc2)c1,i,i,i,i
Cc1ccc(-c2ncc(NC(=O)COc3cccc(C)c3)cn2)cc1,i,i,i,i
CCC(O)CNc1ncnc2c1sc1nc(C)c3c(c12)CC(C)(C)OC3 (centres undefined),i,i,i,i
Cc1nc(NCc2ccccn2)c2cc(-c3ccccc3)sc2n1,i,i,i,74.3
CC1CCN(S(=O)(=O)c2nn(C)cc2C(=O)NC2CCCCCC2)CC1,i,i,i,i
O=C(Nc1ccccc1)N1CCCN(c2ccc([N+](=O)[O-])cn2)CC1,i,i,i,i
CNC(=O)[C@H]1C[C@@H]2CN(S(=O)(=O)c3cccc(C(F)(F)F)c3)C(C)[C@H]1N2C (some centres undefined),i,i,i,i
CCOC(=O)c1csc(-c2ccc(F)cc2F)n1,i,42,i,i
Cc1ccc(C(=O)N2C[C@@H](Oc3ncccc3F)[C@H]3OCCC[C@H]32)o1,i,i,i,nt
CSc1nc(SCC(N)=O)c2c3c(sc2n1)COC(C)(C)C3,i,i,44,61
NC1=NC2(CCC(c3ccccc3)CC2)n2c(nc3ccccc32)N1 (centres undefined),i,i,i,i
O=C(Cc1coc2cc3c(cc12)CCC3)NC(Cc1ccccc1)c1nc2ccccc2[nH]1 (centres undefined),i,i,i,47.4
C=C1C(=O)OC(CCCCC)C1C(=O)O (centres undefined),i,35.9,i,i
COc1ccc(OC)c(NC(=O)C2Oc3ccccc3NC2=O)c1 (centres undefined),i,51,i,i
CN1[C@@H](CCC(=O)N2CCN(c3ccccn3)CC2)CNC(=O)[C@@H]2[C@H]1CCN2C1CCCCC1,i,i,i,i
COc1ccc(C2CC(=O)Nc3n[nH]c(-c4ccccc4)c32)c(OC)c1 (centres undefined),i,i,44.2,40.8
CCOC(=O)c1cc(=O)c2ccc(OCC(=O)Nc3ccc4c(c3)OCCO4)cc2o1,i,i,i,nt
Cc1nc(-c2ccccc2)sc1C(=O)/C=C/c1ccccc1[N+](=O)[O-],i,i,38,i
COc1ccccc1NS(=O)(=O)c1cc(NC(=O)c2cccc(-c3ccc(O)cc3)c2)ccc1C,i,i,30,35
O=C(NCc1ccccc1)C1Cn2ccnc2C2(CCN(C(=O)NC3CCCC3)CC2)O1 (centres undefined),i,i,i,i
CCn1c(SCC(=O)Nc2ccc(C)c(Cl)c2)nnc1-c1ccc2c(c1)OCCO2,i,i,39.8,i
COc1ccccc1C1CC(=O)Nc2n[nH]c(-c3ccccc3)c21 (centres undefined),i,i,i,nt
SMILES,OTUD3 inh,USP28 inh,USP30 block,USP17 inh
O=C(NC(Cc1ccccc1)c1nc2ccccc2[nH]1)c1cc(=O)[nH]c2ccccc12 (centres undefined),i,i,56,61
O=C(/C=C/c1ccc(F)cc1)NCC1(c2ccccc2)CCCC1,i,i,i,i
CC(C)CN1CCS(=O)(=O)[C@@H]2CCN(C(=O)COc3ccccc3)CC[C@@H]21,i,i,i,i
Cc1c(C)n(-c2ccccc2)c2ncn(CC(=O)NC(C)c3ccccc3)c(=O)c12 (centres undefined),45.4,i,74.6,nt
CC1(C)C(O)CCC2(C)C1CCC1(C)C2C(=O)C=C2[C@@H]3C[C@@](C)(C(=O)O)CCC3(C)CC[C@]21C (some centres undefined),i,i,49.1,45.9
Cc1ccc(-c2n[nH]c3c2C(c2ccccc2F)N(c2ccccc2)C3=O)cc1 (centres undefined),i,i,55,69
O=C(NCC1CCCO1)c1cc(CN2CCOCC2)on1 (centres undefined),i,i,i,i
O=C(O)CNC(=O)[C@H](Cc1ccccc1)NC(=O)N1CCn2c1nc1ccccc12,i,i,i,i
O=C(NCc1ccc2c(c1)OCO2)c1cc2c(s1)-c1ccccc1OC2,i,i,57,i
Cc1ccccc1N1CCN(C(=O)c2ccc(-c3cncnc3)nc2)CC1,i,i,i,i
CCn1cc(CN2CCc3nc4cc(-c5ccoc5C)[nH]n4c(=O)c3C2)cn1,i,i,i,i
O=C(Nc1cccc(F)c1)c1ccc(N2CCCCS2(=O)=O)cc1Cl,i,33,i,i
C/C=C(/C)C(=O)O[C@@H]1[C@@H]2O[C@]2(C)C[C@H](OC(C)=O)[C@@H]2[C@]1(C)CC[C@@]2(O)C(C)C,i,i,i,i
COc1ccc(-c2nc(CCNC(=O)c3ccccc3C(F)(F)F)cs2)cc1,i,i,i,i
Cc1ccc(Nc2nc3ccncc3n(Cc3ccccc3)c2=O)cc1,i,i,i,i
Cc1ccc2nc3c(cc2c1)CCN3C(=O)C(C)C,i,i,i,i
Cc1ccc(-n2nc(C)c3c2NC(=O)CC3C(=O)c2cc3ccccc3o2)cc1 (centres undefined),i,i,i,i
CN(CCCNC(=O)c1cccc2c1SCCC2=O)c1ccccc1,i,i,i,54
CCOC(=O)c1ccc2nc(NC(=O)Cc3cccc4ccccc34)sc2c1,i,i,36,i
COc1cccc(C(=O)Nc2ccc(-n3cnnn3)cc2)c1,i,i,50.6,31.7
O=C1[C@@H]2Cc3ccccc3CN2C(=O)N1c1cccc2ccccc12,i,i,33,i
Cn1nc(-c2ccc(F)cc2)cc1C(=O)NC1CC(=O)N(C2CC2)C1 (centres undefined),i,i,i,i
COc1ccc(CCNC(=O)Cn2c(=O)c3sccc3n(Cc3ccccc3F)c2=O)cc1OC,i,i,52,60
COc1ccccc1CNC(=O)c1c(O)c2cnn(-c3cccc(C)c3)c2[nH]c1=O,i,76,i,39
CSc1nc(Cc2ccc(Cl)cc2)nc2ccccc12,i,55.5,i,i
SMILES,OTUD3 inh,USP28 inh,USP30 block,USP17 inh
CCCCc1cc(=O)oc2cc(C)cc(OCC(=O)N3CC[C@@]4(O)CCCC[C@H]4C3)c12,i,i,i,i
Cc1ccc(NC(=O)CSc2nnc(-c3cccnc3)o2)cc1F,i,i,i,i
O=S(=O)(c1ccccc1Cl)N1CCN(c2ccc3nnc(-c4ccco4)n3n2)CC1,i,34,38,72
CCCNC(=O)c1ccc(Nc2cc(CCC)nc3nc(-c4cccnc4)nn23)cc1,i,i,i,i
CCc1nccn1Cc1noc(-c2ccc3c(c2)OCO3)n1,i,48,i,i
CCc1c(Cl)c(O)c(Cl)c(O)c1C(=O)O[C@H]1C(C)O[C@@H](OC/C2=C\C=C\CC(O)/C(C)=C/C(CC)C(O[C@@H]3OC(C)(C)[C@H](O)C(OC(=O)C(C)C)[C@@H]3O)/C(C)=C/C(C)=C/CC(C(C)O)OC2=O)[C@@H](OC)C1O (some centres undefined),32,85,91,i
CCS(=O)(=O)N1CCC(c2nc(N3CCCC3)ncc2-c2cc(C)no2)CC1,i,i,i,i
O=c1c2ccc(F)cc2ncn1Cc1csc(-c2ccccc2)n1,i,47,i,i
CC1NC(=O)C(CC(N)=O)NC(=O)C(C(C)O)NC(=O)C(Cc2ccc(O)cc2)NC(=O)C(C(C)C)NC(=O)C(NC(=O)CC(O)CCCCCCCCCCCCN=C(N)N)C(C)OC1=O (centres undefined),73,87,86,34
Cc1ccc2nc(-c3cc4ccc(C)c(C)c4[nH]c3=O)c(NC3CCCC3)n2c1,i,i,i,41
CC(C)c1cc(C(=O)N2CCN(C(=O)C3CC3)CC2)c2cnn(C(C)C)c2n1,i,i,i,i
N#Cc1ccc(NC(=O)COc2ccc(-n3cnnn3)cc2)cc1,i,i,36.8,49.1
